HCV inhibitor: inhibitors of hepatitis C virus infection. Huh7.5.1 HCVcc-Cre infection, luciferase reporter, 44 h. Potency, µM (doses to about 41.8 µM), for the others: at the top dose activity change, negative = inhibition, most hits filed as inhibitors. 340,000 tested, 3.4% active. AID 651820; active = well fitted inhibition curve with a large enough effect; inconclusive = small, poorly fitted or top-dose-only effect, or another doubt; inactive = no such curve, though single readings can be large or run the other way; also: potency is read from the fitted curve at half-maximal effect
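Seed cells (1,000/well) for 4 h; treat with compound and infect with HCVcc-Cre, moi about 0.5. Incubate 44 h, then detect luciferase activity.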
LASV entry inh: inhibitors of Lassa virus binding or cell entry; Lassa virus pseudotype entry inhibition, cell reporter; Potency, µM (titrated, usually from 37.9 µM), for inactives: at the highest dose activity change, negative = inhibition, actives largely listed as inhibitors; AID 540256; 300,000 tested, 1.2% active; calls by dose curve; tested in HEK293 cells; also: potency is read from the fitted curve at half-maximal effect; nearly all actives have a fitted effect of over 50% in size
FMDV antiviral: antivirals against foot and mouth disease virus; FMDV antiviral cell-based qHTS; Potency, µM (series often up to 57.9 µM), without a hit: at the top dose activity change, negative = inhibition, most hits filed as inhibitors; 410,000 tested, 1.2% active; AID 1159524; calls by dose curve; tested in HEK293T cells; also: read-out not given here; potency is read from the fitted curve at half-maximal effect; nearly all actives have a fitted effect of over 45% in size
HCMV inh: human cytomegalovirus inhibition | AID 1259415 | activity change, negative = inhibition, % at 57.5 µM | 410,000 tested, 4.5% active | HFF cells, HCMV-luciferase reporter, 72 h; hits give low values; in the data active = activity change below about -60%; inconclusive = no clear call, values can overlap the other calls; inactive = above about -39%
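Compounds were evaluated in HFFs infected with an HCMV luciferase reporter virus (MOI 1 PFU/cell). Luciferase in lysates collected 72 h post infection served as the replication measure.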
Marburg entry inh: blocks Marburg virus binding to or entry into cells | Marburg virus pseudotyped entry inhibition, cell reporter | Potency, µM (top dose mostly 37.8 µM), for the others: at the top dose activity change, negative = inhibition, most hits filed as inhibitors | 300,000 tested, 1.8% active; calls by dose curve; tested in HEK293 cells; also: potency is read from the fitted curve at half-maximal effect
* hit, by the source's call; u = inconclusive; x = no result given; ! = a repeat was not active; [ ] = another dose, or the depositor's remark. The list is not random: actives were taken first. Their share in the collection is about 7.9%. % is scaled to controls: 0 for no effect and ±100 for the full control effect.

SMILES | HCV inhibitor | LASV entry inh | FMDV antiviral | HCMV inh | Marburg entry inh
Cn1cnnc1SCC(=O)c1ccc(OC(F)F)cc1 | 8% | 1% | 4% | -78* | 21%
O=C(Nc1ccc(Cl)cc1)N[C@H]1CC[C@@]23CCCN2C(=O)CCC[C@H]3C1Cc1ccccc1 (stereo partly drawn) | x | x | x | 16 | x
COc1ccc(/C=N/NC(=O)c2[nH]c3ccc(Br)cc3c2-c2ccccc2)cc1 | -59% | u | -18% | x | u
CN(Cc1ccco1)C(=O)c1ccc2c(c1)N(Cc1ccccc1F)C(=O)c1ccccc1S2 | x | u | 11% | 40 | x
Cc1oc2c(c1C(=O)c1ccc(Cl)cc1)C(=O)C(=O)c1ccccc1-2 | 10µM* | -27% | u | u | -22%
O=C(Nc1cc2c(cc1C(=O)c1ccccc1)OCCO2)c1ccc(Br)cc1 | x | 2%[46.1 µM] | -20% | -26 | x
NS(=O)(=O)c1ccc(CNC(=O)c2sccc2-c2ccccc2)cc1 | 0% | 24% | -27% | 50 | -11%
CCNc1ncc2nc(-c3ccc(Cl)cc3)c(=O)n(CCC#N)c2n1 | x | x | -5% | x | x
Cc1ccc(CNC(=O)c2ccc([N+](=O)[O-])o2)cc1 | u | u | -11% | -38 | u
O=C(NCc1ccccc1)Nc1cccn(Cc2ccccc2)c1=O | u | u | 0% | u | 0%
O=C(NC1C2CCCC1CN(C1CC1)C2)c1ccc(Cl)cc1 (stereo not drawn) | u | x | u | -64* | x
CCc1ccccc1NC(=O)c1ccc2c(c1)CCCN2S(C)(=O)=O | x | -14%[46.1 µM] | 22% | 27 | 2%[46.1 µM]
Cc1cccc(N2CCN(C(=O)c3c(C)nn(Cc4ccccc4Cl)c3C)CC2)c1C | 32µM* | u | 35µM* | u | u
CO[C@H]1[C@H](NC(=O)c2ccco2)c2ccccc2C12CCN(Cc1cccn1-c1ccccn1)CC2 | x | x | 1% | x | x
COc1cc(/C=C/C(=O)c2c(O)cc(C)oc2=O)cc(OC)c1O | -28% | 0% | 14µM* | -68* | -20%
Cc1cc(C(F)F)n2nc(C(=O)Nc3sc4c(c3C(N)=O)CCC4)nc2n1 | u | -8% | 24% | -13 | u
O=C(O)c1cc(N/N=C/c2ccc(N3CCOCC3)cc2)ccc1Cl | 29% | x | 14µM* | 113 | x
O=C1NC(=O)C(=Cc2ccc(Sc3ccccc3)o2)C(=O)N1 | 1% | 10% | 22µM* | 124 | 2%[46.1 µM]
O=C(CSc1cn[nH]n1)Nc1ccccc1C(=O)O | 8% | -1% | 2% | -27 | 2%[46.1 µM]
CCOc1ccc(C(=O)Nc2ccc(N3CCN(C)CC3)cc2)cc1Br | -9% | 6% | -7% | 40 | 11µM*
CC(=O)c1c2c(cc3ccc(Cl)cc13)CCC2 | x | x | x | -14 | x
O=C(NCc1cccnc1)c1ccc(COc2ccccc2Cl)cc1 | u | x | -26% | -73* | x
COc1ccc(/C=C/c2ccc3ccccc3[n+]2C)cc1OC | 1% | x | 57% | x | x
CN(CC(O)Cn1c2ccccc2c2ccccc21)S(C)(=O)=O (stereo not drawn) | 12% | x | -17% | -14 | x
CC(C)c1ccccc1-n1c(SCc2cc(=O)oc3ccc4ccccc4c23)nnc1-c1cccnc1 | u | u | 14µM* | -33 | u
SMILES | HCV inhibitor | LASV entry inh | FMDV antiviral | HCMV inh | Marburg entry inh
CCCc1cc(=O)oc2c(CN3CCN(C)CC3)c(O)c(Cl)cc12 | -2% | -3% | -5% | 14 | 30%
CC(=O)Nc1ccccc1N(CC(O)Cn1c2ccccc2c2ccccc21)S(=O)(=O)c1ccc(C)cc1 (stereo not drawn) | 11µM* | u | 0% | -11 | u
Cc1nn(-c2ccccc2)c(C)c1C(=O)OC(C)C(=O)NC1CCCCC1 (stereo not drawn) | 13µM* | 5µM* | u | -36 | u
COc1ccc(-n2nnnc2S(=O)(=O)Cc2ccc(C(=O)O)cc2)cc1 | -15% | -10% | 28µM* | -18 | u
Cc1nc2ccc(S(=O)(=O)N(CC(=O)Nc3ccc(F)cc3F)Cc3ccccc3)cc2s1 | x | -12%[46.1 µM] | -12% | -1 | x
CCN(CCCl)c1cc(CN(C)C)cc(NC(=O)c2ccc(C(=O)Nc3cc(CN(C)C)cc(N(CC)CCCl)c3)cc2)c1 | 1.4µM* | u | u | -101* | u
CC(=O)N1CCOc2ccc(S(=O)(=O)N3CCC(C(=O)Nc4cc(C)ccc4C)CC3)cc21 | -12% | 17%[46.1 µM] | -17% | -64* | -1%[46.1 µM]
CC1=C(C#N)C(NC(=O)c2ccccc2)(C(F)(F)F)C(=O)N1 (stereo not drawn) | x | u | 6% | 10 | -24%[46.1 µM]
CCc1ccc(CNCc2ccc(OCC(O)CN(C)Cc3ccccc3)cc2)nc1 (stereo not drawn) | 11µM* | x | -23% | 0 | x
CCN(CC)CCCN=Cc1c(O)n(Cc2ccccc2)c(=O)c2ccccc12 | u | u | 3% | 45 | u
COC(=O)c1ccc(NC(=O)CO/N=C2\CCCc3nonc32)cc1 | u | 7% | u | u | u
O=C1CC(c2ccccc2)=Nc2ccccc2N1 | 3% | 5% | x | -11 | 6%
O=C(N/N=C/c1cccc([N+](=O)[O-])c1)c1cc2ccccc2o1 | 11µM* | 0% | -4% | 1 | u
CC1(NCc2ccc(Cl)cc2)COP(=O)(NCc2ccccc2)OC1 (stereo not drawn) | 13% | 6% | -7% | -83* | -8%
CN(C(=O)CSc1nc2ccc(NC(=O)COc3ccc(F)cc3)cc2s1)c1ccccc1 | x | u | u | -70* | u
Cc1cc2nc3ccc(=[N+](C)C)cc-3sc2cc1N | 3.2µM* | x | -8% | x | x
COc1ccc(Cl)cc1NC(=O)COC(=O)c1c(-c2ccccc2)noc1C | 4µM* | x | u | -21 | x
Cc1cc2[nH]c(=O)c(=O)[nH]c2cc1S(=O)(=O)NCc1ccc(F)cc1 | x | 8%[46.1 µM] | -8% | 8 | x
N#Cc1ccccc1NC(=O)C(=O)NCCc1csc(-c2ccc(C(F)(F)F)cc2)n1 | x | u | -11% | -13 | x
COc1ccc(NC(=O)/C(Cl)=C(/Cl)S(=O)(=O)Cc2ccc(C)cc2)cn1 | 2.5µM* | 14µM* | 22µM* | x | 4.5µM*
CC(NC(=O)C1CCOCC1)c1nnc2n1CCN(Cc1ccc3ccccc3c1)CC2 (stereo not drawn) | x | x | -17% | x | x
Cc1cc(Nc2cccc(C(F)(F)F)c2)nc2ccc(NC(=O)c3cccnc3)cc12 | x | u | 28µM* | -107* | x
COc1ccc(F)c(CN2CCOc3ccc(CN4CCCCC4CO)cc3C2)c1 (stereo not drawn) | x | x | 0% | x | x
CC1CCN(CCCNC(=O)c2cc3sccc3n2C)CC1 | -4% | -15% | -4% | -15 | u
CCCOc1ccc(CN(C(=O)c2nc(SC(C)C)ncc2Cl)C2CCS(=O)(=O)C2)cc1 (stereo not drawn) | x | u | -27% | -63* | -34%[46.1 µM]
C#CCNC(=O)C1CCN(c2ccc(S(=O)(=O)N3CCOCC3)cc2Cl)CC1 | 0% | u | -30% | u | 8%[46.1 µM]
Cc1cccc(N/C(N)=N/c2nc(C(F)(F)F)cc(=O)[nH]2)c1C | 13% | -7% | -18% | -104* | 5%
